From paper PMC12820563, “FoxP3 forms a head-to-head dimer in vivo and stabilizes its multimerization on adjacent microsatellites”
In all, about 16,000 sequences were measured (“rpm ratio (pull-down/input)”: median about 0.5, highest 2% from about 5.5 on). The sample holds the highest values, similar sequences and a random draw of the others, so the mix is not that of the screen.

target: T1, MBP-FoxP3dN (Mus musculus, UniProt Q99JB6 188-423); experiment: PD-seq (MBP pull-down with sequencing); 20 mM Tris-HCl pH 7.5, 100 mM NaCl, 1.5 mM MgCl2, 0.4 uM protein, 0.1 uM dsDNA library, 30 min, room temperature, amylose pull-down; high values mean tight binding; conditions: protein: recombinant; tags: His6-MBP; chain copies: 2; dsDNA, one strand shown
T1 sequence: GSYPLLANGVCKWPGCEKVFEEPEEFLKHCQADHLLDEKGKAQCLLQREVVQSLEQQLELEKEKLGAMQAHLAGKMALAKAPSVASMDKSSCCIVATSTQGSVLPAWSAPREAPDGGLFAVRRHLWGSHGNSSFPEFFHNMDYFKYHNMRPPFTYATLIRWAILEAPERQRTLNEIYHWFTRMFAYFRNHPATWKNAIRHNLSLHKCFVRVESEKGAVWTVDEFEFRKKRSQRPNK
Outline: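 Binding is given as reads-per-million enrichment, pull-down over input, with replicates pooled. The bait was an N-terminus-lacking mouse FoxP3 or FoxP1 fragment with a His6-MBP tag, expressed in E. coli and used at 0.4 µM with 0.1 µM Klenow-filled degenerate double-stranded DNA library for 30 min at room temperature in Tris pH 7.5 buffer with NaCl and MgCl2. Amylose resin pull-down with three washes was followed by proteinase K release, PCR barcoding and Illumina sequencing.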

Sequence	binding signal
GATGATTGTTCTCCCAGCTGATGAATTGTATACATCGAGTAAACAAATTTTCCTAATCTTTCTGTTCAAGCGCCATCTAC	5.87 RPM ratio (pull-down/input)
GATGATTGTTCTCCCAGCTGATGAATTTGTGTCGTCGAGTAAACAAATTTTCCTAATCTTTCTGTTCAAGCGCCATCTAC	5 RPM ratio (pull-down/input)
GATGATTGTTCTCCCAGCTGATGAATTGCTATTTTCGAGTAAACAAATTTTCCTAATCTTTCTGTTCAAGCGCCATCTAC	1.47 RPM ratio (pull-down/input)
GATGATTGTTCTCCCAGCTGATGAATTTTTAGCCTCGAGTAAACAAATTTTCCTAATCTTTCTGTTCAAGCGCCATCTAC	0.414 RPM ratio (pull-down/input)
GATGATTGTTCTCCCAGCTGATGAATTCCATAGATCGAGTAAACAAATTTTCCTAATCTTTCTGTTCAAGCGCCATCTAC	0.239 RPM ratio (pull-down/input)
GATGATTGTTCTCCCAGCTGATGAATTTTGCAACTCGAGTAAACAAATTTTCCTAATCTTTCTGTTCAAGCGCCATCTAC	6.24 RPM ratio (pull-down/input)
GATGATTGTTCTCCCAGCTGATGAATTCGTGTTGTCGAGTAAACAAATTTTCCTAATCTTTCTGTTCAAGCGCCATCTAC	2.75 RPM ratio (pull-down/input)
GATGATTGTTCTCCCAGCTGATGAATTCAGTAGATCGAGTAAACAAATTTTCCTAATCTTTCTGTTCAAGCGCCATCTAC	0.408 RPM ratio (pull-down/input)
GATGATTGTTCTCCCAGCTGATGAATTTATATACTCGAGTAAACAAATTTTCCTAATCTTTCTGTTCAAGCGCCATCTAC	3.39 RPM ratio (pull-down/input)
GATGATTGTTCTCCCAGCTGATGAATTTGCTTACTCGAGTAAACAAATTTTCCTAATCTTTCTGTTCAAGCGCCATCTAC	6.78 RPM ratio (pull-down/input)
GATGATTGTTCTCCCAGCTGATGAATTCCAGTGGTCGAGTAAACAAATTTTCCTAATCTTTCTGTTCAAGCGCCATCTAC	0.415 RPM ratio (pull-down/input)
GATGATTGTTCTCCCAGCTGATGAATTTGGGTGGTCGAGTAAACAAATTTTCCTAATCTTTCTGTTCAAGCGCCATCTAC	0.682 RPM ratio (pull-down/input)
GATGATTGTTCTCCCAGCTGATGAATTCTGTTGGTCGAGTAAACAAATTTTCCTAATCTTTCTGTTCAAGCGCCATCTAC	5.56 RPM ratio (pull-down/input)
GATGATTGTTCTCCCAGCTGATGAATTTTATATATCGAGTAAACAAATTTTCCTAATCTTTCTGTTCAAGCGCCATCTAC	1.65 RPM ratio (pull-down/input)
GATGATTGTTCTCCCAGCTGATGAATTGTGCAATTCGAGTAAACAAATTTTCCTAATCTTTCTGTTCAAGCGCCATCTAC	6.39 RPM ratio (pull-down/input)
GATGATTGTTCTCCCAGCTGATGAATTGTGCTTGTCGAGTAAACAAATTTTCCTAATCTTTCTGTTCAAGCGCCATCTAC	5.16 RPM ratio (pull-down/input)
GATGATTGTTCTCCCAGCTGATGAATTGTTGACATCGAGTAAACAAATTTTCCTAATCTTTCTGTTCAAGCGCCATCTAC	5.72 RPM ratio (pull-down/input)
GATGATTGTTCTCCCAGCTGATGAATTTTATACATCGAGTAAACAAATTTTCCTAATCTTTCTGTTCAAGCGCCATCTAC	0.598 RPM ratio (pull-down/input)
GATGATTGTTCTCCCAGCTGATGAATTCCGGCATTCGAGTAAACAAATTTTCCTAATCTTTCTGTTCAAGCGCCATCTAC	4.43 RPM ratio (pull-down/input)
GATGATTGTTCTCCCAGCTGATGAATTACTCATCTCGAGTAAACAAATTTTCCTAATCTTTCTGTTCAAGCGCCATCTAC	0.431 RPM ratio (pull-down/input)
GATGATTGTTCTCCCAGCTGATGAATTGATTCGCTCGAGTAAACAAATTTTCCTAATCTTTCTGTTCAAGCGCCATCTAC	0.331 RPM ratio (pull-down/input)

Sequence	binding signal
GATGATTGTTCTCCCAGCTGATGAATTGGGAACGTCGAGTAAACAAATTTTCCTAATCTTTCTGTTCAAGCGCCATCTAC	0.31 RPM ratio (pull-down/input)
GATGATTGTTCTCCCAGCTGATGAATTAGGCGCCTCGAGTAAACAAATTTTCCTAATCTTTCTGTTCAAGCGCCATCTAC	1.35 RPM ratio (pull-down/input)
GATGATTGTTCTCCCAGCTGATGAATTGCTCAGATCGAGTAAACAAATTTTCCTAATCTTTCTGTTCAAGCGCCATCTAC	0.345 RPM ratio (pull-down/input)
GATGATTGTTCTCCCAGCTGATGAATTTCGGGCCTCGAGTAAACAAATTTTCCTAATCTTTCTGTTCAAGCGCCATCTAC	0.404 RPM ratio (pull-down/input)
GATGATTGTTCTCCCAGCTGATGAATTAAGGGCCTCGAGTAAACAAATTTTCCTAATCTTTCTGTTCAAGCGCCATCTAC	0.451 RPM ratio (pull-down/input)
GATGATTGTTCTCCCAGCTGATGAATTGCGATGGTCGAGTAAACAAATTTTCCTAATCTTTCTGTTCAAGCGCCATCTAC	1.01 RPM ratio (pull-down/input)
GATGATTGTTCTCCCAGCTGATGAATTCGTCGGGTCGAGTAAACAAATTTTCCTAATCTTTCTGTTCAAGCGCCATCTAC	0.574 RPM ratio (pull-down/input)
GATGATTGTTCTCCCAGCTGATGAATTTTATTATTCGAGTAAACAAATTTTCCTAATCTTTCTGTTCAAGCGCCATCTAC	5.53 RPM ratio (pull-down/input)
GATGATTGTTCTCCCAGCTGATGAATTGTATGGGTCGAGTAAACAAATTTTCCTAATCTTTCTGTTCAAGCGCCATCTAC	1.19 RPM ratio (pull-down/input)
GATGATTGTTCTCCCAGCTGATGAATTTTGGTCGTCGAGTAAACAAATTTTCCTAATCTTTCTGTTCAAGCGCCATCTAC	0.496 RPM ratio (pull-down/input)
GATGATTGTTCTCCCAGCTGATGAATTTGTTGCTTCGAGTAAACAAATTTTCCTAATCTTTCTGTTCAAGCGCCATCTAC	6.86 RPM ratio (pull-down/input)
GATGATTGTTCTCCCAGCTGATGAATTAGGCAAATCGAGTAAACAAATTTTCCTAATCTTTCTGTTCAAGCGCCATCTAC	0.601 RPM ratio (pull-down/input)
GATGATTGTTCTCCCAGCTGATGAATTGCCATCCTCGAGTAAACAAATTTTCCTAATCTTTCTGTTCAAGCGCCATCTAC	0.935 RPM ratio (pull-down/input)
GATGATTGTTCTCCCAGCTGATGAATTTAGTTACTCGAGTAAACAAATTTTCCTAATCTTTCTGTTCAAGCGCCATCTAC	3.04 RPM ratio (pull-down/input)
GATGATTGTTCTCCCAGCTGATGAATTACAACCGTCGAGTAAACAAATTTTCCTAATCTTTCTGTTCAAGCGCCATCTAC	0.497 RPM ratio (pull-down/input)
GATGATTGTTCTCCCAGCTGATGAATTGATTGTCTCGAGTAAACAAATTTTCCTAATCTTTCTGTTCAAGCGCCATCTAC	2.86 RPM ratio (pull-down/input)
GATGATTGTTCTCCCAGCTGATGAATTACACTATTCGAGTAAACAAATTTTCCTAATCTTTCTGTTCAAGCGCCATCTAC	0.606 RPM ratio (pull-down/input)
GATGATTGTTCTCCCAGCTGATGAATTCCGATCATCGAGTAAACAAATTTTCCTAATCTTTCTGTTCAAGCGCCATCTAC	0.404 RPM ratio (pull-down/input)
GATGATTGTTCTCCCAGCTGATGAATTTTATGACTCGAGTAAACAAATTTTCCTAATCTTTCTGTTCAAGCGCCATCTAC	0.491 RPM ratio (pull-down/input)
GATGATTGTTCTCCCAGCTGATGAATTCTGTATGTCGAGTAAACAAATTTTCCTAATCTTTCTGTTCAAGCGCCATCTAC	4.95 RPM ratio (pull-down/input)
GATGATTGTTCTCCCAGCTGATGAATTCTGTTTATCGAGTAAACAAATTTTCCTAATCTTTCTGTTCAAGCGCCATCTAC	7.92 RPM ratio (pull-down/input)

Sequence	binding signal
GATGATTGTTCTCCCAGCTGATGAATTAAGCCGATCGAGTAAACAAATTTTCCTAATCTTTCTGTTCAAGCGCCATCTAC	0.427 RPM ratio (pull-down/input)
GATGATTGTTCTCCCAGCTGATGAATTTGGTTATTCGAGTAAACAAATTTTCCTAATCTTTCTGTTCAAGCGCCATCTAC	3.56 RPM ratio (pull-down/input)
GATGATTGTTCTCCCAGCTGATGAATTCTCGGCATCGAGTAAACAAATTTTCCTAATCTTTCTGTTCAAGCGCCATCTAC	0.601 RPM ratio (pull-down/input)
GATGATTGTTCTCCCAGCTGATGAATTACCATAATCGAGTAAACAAATTTTCCTAATCTTTCTGTTCAAGCGCCATCTAC	0.448 RPM ratio (pull-down/input)
GATGATTGTTCTCCCAGCTGATGAATTTTCTGTATCGAGTAAACAAATTTTCCTAATCTTTCTGTTCAAGCGCCATCTAC	0.456 RPM ratio (pull-down/input)
GATGATTGTTCTCCCAGCTGATGAATTTTTTGCGTCGAGTAAACAAATTTTCCTAATCTTTCTGTTCAAGCGCCATCTAC	0.525 RPM ratio (pull-down/input)
GATGATTGTTCTCCCAGCTGATGAATTCTTTTTGTCGAGTAAACAAATTTTCCTAATCTTTCTGTTCAAGCGCCATCTAC	0.437 RPM ratio (pull-down/input)
GATGATTGTTCTCCCAGCTGATGAATTCCTATCGTCGAGTAAACAAATTTTCCTAATCTTTCTGTTCAAGCGCCATCTAC	0.382 RPM ratio (pull-down/input)
GATGATTGTTCTCCCAGCTGATGAATTCGCGCATTCGAGTAAACAAATTTTCCTAATCTTTCTGTTCAAGCGCCATCTAC	7.06 RPM ratio (pull-down/input)
GATGATTGTTCTCCCAGCTGATGAATTTATCTCCTCGAGTAAACAAATTTTCCTAATCTTTCTGTTCAAGCGCCATCTAC	0.631 RPM ratio (pull-down/input)
GATGATTGTTCTCCCAGCTGATGAATTTTGTGCTTCGAGTAAACAAATTTTCCTAATCTTTCTGTTCAAGCGCCATCTAC	1.87 RPM ratio (pull-down/input)
GATGATTGTTCTCCCAGCTGATGAATTCTTTTGTTCGAGTAAACAAATTTTCCTAATCTTTCTGTTCAAGCGCCATCTAC	0.487 RPM ratio (pull-down/input)
GATGATTGTTCTCCCAGCTGATGAATTACTATTATCGAGTAAACAAATTTTCCTAATCTTTCTGTTCAAGCGCCATCTAC	0.758 RPM ratio (pull-down/input)
GATGATTGTTCTCCCAGCTGATGAATTTGTTTATTCGAGTAAACAAATTTTCCTAATCTTTCTGTTCAAGCGCCATCTAC	7.73 RPM ratio (pull-down/input)
GATGATTGTTCTCCCAGCTGATGAATTGTTATTGTCGAGTAAACAAATTTTCCTAATCTTTCTGTTCAAGCGCCATCTAC	6.63 RPM ratio (pull-down/input)
GATGATTGTTCTCCCAGCTGATGAATTGTGAGGCTCGAGTAAACAAATTTTCCTAATCTTTCTGTTCAAGCGCCATCTAC	0.816 RPM ratio (pull-down/input)
GATGATTGTTCTCCCAGCTGATGAATTTGCATGTTCGAGTAAACAAATTTTCCTAATCTTTCTGTTCAAGCGCCATCTAC	3.83 RPM ratio (pull-down/input)
GATGATTGTTCTCCCAGCTGATGAATTGGTGAATTCGAGTAAACAAATTTTCCTAATCTTTCTGTTCAAGCGCCATCTAC	0.867 RPM ratio (pull-down/input)
GATGATTGTTCTCCCAGCTGATGAATTTCTCCACTCGAGTAAACAAATTTTCCTAATCTTTCTGTTCAAGCGCCATCTAC	0.272 RPM ratio (pull-down/input)
GATGATTGTTCTCCCAGCTGATGAATTTGCATTGTCGAGTAAACAAATTTTCCTAATCTTTCTGTTCAAGCGCCATCTAC	5.29 RPM ratio (pull-down/input)
GATGATTGTTCTCCCAGCTGATGAATTTACAGGCTCGAGTAAACAAATTTTCCTAATCTTTCTGTTCAAGCGCCATCTAC	0.441 RPM ratio (pull-down/input)
